# Assay results published in PubChem BioAssay (Tox21).
# Inconclusive results are not listed. Calls of active or inactive are those of the source. Calls come from the whole dose curve; as a rule, active = well fitted cell-killing curve with a large enough effect in the repeat runs; inconclusive = weak or mixed curves, or effect the other way; inactive = flat fitted curve, though single readings scatter.
# Test: qHTS RealTime-Glo MT Cell Viability Assay in HEK293 cells - 8 hour (AID 1224887); note: top concentration of the series differs between compounds; nearly all actives have a fitted effect of over 50% in size
# Settings: RealTime-Glo luminescence; series mostly up to 76.8 µM
# Description: U.S. Tox21 Program National Center for Advancing Translational Sciences [NCATS] NIH Chemical Genomics Center [NCGC] U.S. Environmental Protection Agency [EPA] National Institutes of Environmental Health Sciences [NIEHS] National Toxicology Program [NTP] U.S. Food and Drug Administration [FDA] Tox21 Assay Overview: Measure of cell viability is critical in the cell-base assay. Analysis of cell viability is necessary for the characterization of cell responses to cytotoxic drugs and environmental stress. A RealTime-Glo MT Cell Viability Assay to monitor cell viability in real time of continues cell culture during 40 hours of compound treatment was used to screen Tox21 10K library compounds in Hek293 cells. The RealTime-Glo MT Cell Viability Assay is a nonlytic, homogeneous, bioluminescent method to measure cell viability in real time using a simple, plate-based method. The assay involves adding NanoLuc luciferase and a cell-permeant prosubstrate to cells in culture. Viable cells reduce the proprietary prosubstrate to generate a substrate for NanoLuc luciferase. This substrate diffuses from cells into the surrounding culture medium, where it is rapidly used by the NanoLuc Enzyme to produce a luminescent signal. The signal correlates with the number of viable cells, making the assay well suited for cytotoxicity studies.
# Tox21 Assay Protocol Summary: The mixture of Hek293 cell suspension and reagents were dispensed at 600cells/6 ul/well in 1536-well tissue culture treated black solid bottom plates using a Multidrop dispenser. After the assay plates were incubated at a 37 C/5% CO2 incubator for 5 hours, 23 nL of compounds dissolved in DMSO, positive and negative controls was transferred to the assay plate by a pintool work station. The plates were incubated at 37 C for 40 hours. The luminescence intensity were measured at 0h, 8h, 16h, 24h, 32h and 40h time points using ViewLux plate reader during compound treatment.
row,Compound,outcome
1,CCCN(CCC)N=O,inactive
2,c1ccc(OP(Oc2ccccc2)Oc2ccccc2)cc1,inactive
3,COC(=O)c1ccccc1N,inactive
4,Cc1ccc([N+](=O)[O-])cc1C,inactive
5,CCc1cccc(C)c1N(C(=O)CCl)C(C)COC (stereo not given),inactive
6,CN(N=O)c1ccccc1,inactive
7,CCN(CC)c1ccccc1,inactive
8,OC(O)C(Cl)(Cl)Cl,inactive
9,C1CC2OC2CC1C1CO1 (stereo not given),inactive
10,CC(C)C#N,inactive
11,C1CN2CCN1CC2,inactive
12,BrCCBr,inactive
13,CN(C)CCO,inactive
14,O=c1[nH]c(=O)[nH]c(=O)[nH]1,inactive
15,O=[N+]([O-])c1ccccc1,inactive
16,CCCCOC(=O)c1ccccc1C(=O)OCCCC,inactive
17,Clc1cccc(Cl)c1Cl,inactive
18,C#CC(C)(C)NC(=O)c1cc(Cl)cc(Cl)c1,inactive
19,CCC12COCN1COC2,inactive
20,CCC[N+](=O)[O-],inactive

row,Compound,outcome
1,Nc1c(Cl)c(Cl)nc(C(=O)O)c1Cl,inactive
2,NCCc1ccc(O)cc1,inactive
3,CCC(C)(CC)c1cc(NC(=O)c2c(OC)cccc2OC)on1,inactive
4,CC1C=[C-]C=C1.[C-]#[O+].[C-]#[O+].[C-]#[O+].[Mn],inactive
5,Cc1ccccc1O,inactive
6,CC(C#N)CCC#N (stereo not given),inactive
7,CC(C)NC(=O)N1CC(=O)N(c2cc(Cl)cc(Cl)c2)C1=O,inactive
8,CC(C)(Cl)Cl,inactive
9,c1ccc2c(c1)Oc1ccccc1O2,inactive
10,CCOP(=S)(OCC)Oc1cnc2ccccc2n1,inactive
11,CC(=O)C=C(C)C,inactive
12,[O-][Cl+2]([O-])O,inactive
13,O=S(=O)(c1ccc(O)cc1)c1ccc(O)cc1,inactive
14,COC(=O)c1ccccc1C(=O)OC,inactive
15,C#CCN(C)[C@H](C)Cc1ccccc1,inactive
16,Nc1ccccc1C(=O)O,inactive
17,CC(NC(C)(C)C)C(=O)c1cccc(Cl)c1 (stereo not given),inactive
18,Cc1cc(Cl)ccc1O,inactive
19,CCOP(=S)(OCC)SCCSCC,inactive
20,CCOC(=O)c1ccccc1C(=O)OCC,inactive
